The text below walks through data of ChEMBL document CHEMBL1201862, “PubChem BioAssay data set” (2004).

About 4,000 (6.9%) of roughly 58,000 sequences were called active. No stated cut-off is given here; in the data, active = GI50 up to about 1.1 µM and inactive = higher. These entries were drawn from the full list. Potency and affinity values are given separately.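 Protocol summary: plate cells (96-well), add compound at 5 concentrations, incubate 48 h, interpolate endpoints linearly. GI50 = concentration required for 50% inhibition of growth.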

This assay relates to SF-295. Description: NCI tumour cell line growth inhibition, 48 h.
Substance “mu-(1,7-nanodiamine-N,N')bis-(cis-aminedichloroplatimum (II)), CHEMBL2146215” displayed a GI50 of 14.3 µM. For “[Bis(aminomethyl)tetramethylenesilane]dichloropaltinum(II), CHEMBL2146205” the value was 27.7 µM; for “[Bis(aminomethyl)pentamethylenesilane]tetrachloropaltinum(IV), CHEMBL2146204”, 3.3 µM. To “[Bis(aminomethyl)dimethylsilane]tetrachloroplatinum(IV), CHEMBL2146190” belongs 4.39 µM.

As for “[Bis(aminomethyl)pentamethylenesilane]dichloropaltinum(II), CHEMBL2146202”, the GI50 worked out at 2.65 µM. Consider “cis-Bis[[(trimethylsilyl)methyl]amino]tetrachloroplatinum(IV), CHEMBL2146191”, for which the GI50 amounted to 13.7 µM. “[Bis(aminomethyl)tetramethylenesilane]tetrachloropaltinum(IV), CHEMBL2146189” displayed a GI50 of 5.25 µM. For the substance “[Bis(aminomethyl)ethylmethylsilane]tetrachloroplatinum(IV), CHEMBL2146192”, the GI50 came out at 3.17 µM. In turn, “[Bis(aminomethyl)dimethylsilane]dichloroplatinum (II), CHEMBL2146201” came in with a GI50 of 11.9 µM.

For CISPLATIN, CHEMBL11359, the GI50 stood at 0.912 µM.

On to “[Bis(aminomethyl)diethylsilane]tetrachloroplatinum(IV), CHEMBL2146203”, for which the GI50 was found to be 3.37 µM.
